# Measured values from article PMC4336329 (PLoS ONE, 2015).
# In all, about 310,000 compounds went through this assay and about 14,000 (4.5%) showed an effect of 50% or more. The effect is printed as a negative number. Shown is part of a subset that was picked to be rich in strong results.
# Target: human ether-à-go-go-related gene (hERG) potassium channel (human, UniProt Q12809)
# Experiment: primary screen, population patch clamp on CHO cells stably expressing hERG; higher = less effect of the substance
# 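Further: peak tail current of the secondary pulse compared with the same well before compound.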
# Sequence of human ether-à-go-go-related gene (hERG) potassium channel (Q12809 whole entry, looked up): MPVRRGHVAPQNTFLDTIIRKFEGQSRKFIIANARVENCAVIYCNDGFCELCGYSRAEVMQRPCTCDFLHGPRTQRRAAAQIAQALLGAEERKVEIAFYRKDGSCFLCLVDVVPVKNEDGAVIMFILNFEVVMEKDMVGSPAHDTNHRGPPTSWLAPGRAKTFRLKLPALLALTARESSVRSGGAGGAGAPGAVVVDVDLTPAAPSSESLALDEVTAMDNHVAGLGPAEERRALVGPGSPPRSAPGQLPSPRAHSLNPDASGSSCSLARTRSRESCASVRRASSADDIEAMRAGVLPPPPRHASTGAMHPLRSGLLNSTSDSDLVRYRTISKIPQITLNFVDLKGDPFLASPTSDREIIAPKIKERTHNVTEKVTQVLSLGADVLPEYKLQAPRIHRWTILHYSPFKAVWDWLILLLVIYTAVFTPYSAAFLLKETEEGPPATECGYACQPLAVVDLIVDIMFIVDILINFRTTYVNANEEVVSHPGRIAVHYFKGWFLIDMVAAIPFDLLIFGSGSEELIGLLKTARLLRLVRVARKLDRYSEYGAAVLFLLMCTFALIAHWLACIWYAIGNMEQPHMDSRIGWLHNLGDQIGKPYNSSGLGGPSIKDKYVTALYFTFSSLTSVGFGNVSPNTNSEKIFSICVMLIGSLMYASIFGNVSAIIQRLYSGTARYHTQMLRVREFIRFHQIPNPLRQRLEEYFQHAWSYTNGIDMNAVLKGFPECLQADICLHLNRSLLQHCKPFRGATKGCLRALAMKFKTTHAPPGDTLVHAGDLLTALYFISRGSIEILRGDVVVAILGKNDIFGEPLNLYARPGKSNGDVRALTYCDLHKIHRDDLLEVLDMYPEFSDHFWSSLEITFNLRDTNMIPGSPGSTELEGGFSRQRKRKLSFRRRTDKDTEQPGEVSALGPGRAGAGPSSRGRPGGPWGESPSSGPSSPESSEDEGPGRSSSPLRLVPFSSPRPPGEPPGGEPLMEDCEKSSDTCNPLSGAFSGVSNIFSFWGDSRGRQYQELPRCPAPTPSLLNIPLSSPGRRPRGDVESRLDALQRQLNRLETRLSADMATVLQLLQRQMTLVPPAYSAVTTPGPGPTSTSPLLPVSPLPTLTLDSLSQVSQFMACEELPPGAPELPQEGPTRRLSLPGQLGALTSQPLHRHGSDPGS
row,Structure (SMILES),"hERG current change (%, negative = inhibition) at 10uM [%]"
1,CCOc1ccc(C2N(c3ccc(OC)cc3)C(=O)C3CCCN32)cc1OC (centres unmarked),-3.49
2,COc1cc(/C=N/NC(=O)c2ccoc2C)ccc1O,-3.54
3,CCCCn1c(=O)n(C)c(=O)c2c3c(sc21)COC(C)(C)C3,-11.1
4,CCOc1ccc(C(=O)N2CCCC2)cc1,5.24
5,CCN(CC)CCCN(C(=O)c1ccc(OC)cc1)c1nc(-c2ccc(OC)cc2)cs1,-73.7
6,CC(=O)Nc1ccc(S(=O)(=O)Nc2ccc3c(c2)OCCO3)cc1Cl,15.5
7,Cc1cc(-c2ccccc2)nc(SCc2ccc(C(=O)O)cc2)n1,23.8
8,Cc1cc2nc(-c3cccnc3SCC(=O)NCc3ccco3)[nH]c2cc1C,-5.15
9,CCCn1c2ccc(F)cc2c2nnc(SCCN3CCOCC3)nc21,-35.8
10,S=C(Nc1ccccc1Cl)N(CCN1CCCCC1)Cc1ccco1,-42.3
11,CCN1CCN(S(=O)(=O)c2ccc(Cl)c(C(=O)N(C)C(c3ccccc3)c3ccccc3)c2)CC1,-50.5
12,CCC(C)[C@H](NC(=O)C1CCN(C(=O)[C@H](Cc2ccccc2)NC(=O)OC(C)(C)C)CC1)C(=O)O (some centres unmarked),-1.42
13,COc1ccc(S(=O)(=O)N2CCC(NC(=O)c3cccnc3)CC2)cc1,-64.7
14,O=C(c1cnn2c1NC(c1ccc(Br)cc1)CC2C(F)(F)F)N1CCN2CCCC2C1 (centres unmarked),-63.5
15,CC(C)(C)C(=O)OCc1nc(-c2ccc(Cl)cc2)cs1,7.41
16,CC(C)(C)n1nnnc1C(c1ccc(F)cc1)N1CCC(C(N)=O)CC1.Cl (centres unmarked),11.3
17,O=C(NCCCN1CCOCC1)c1ccc(Sc2ccc(F)cc2)c([N+](=O)[O-])c1,-33.3
18,O=C(CN1CCN(Cc2ccccc2Cl)CC1)N/N=C/C=C\c1ccccc1[N+](=O)[O-],-76.2
19,COc1ccc(S(=O)(=O)N(CC(=O)N2CCOCC2)c2ccc(F)cc2)cc1OC,10.7

row,Structure (SMILES),"hERG current change (%, negative = inhibition) at 10uM [%]"
1,CS(=O)(=O)NC1CCN(Cc2ccccc2)CC1,-2.95
2,CC(CNC(=O)CCS(=O)(=O)c1ccc2c(c1)NC(=O)CO2)c1ccccc1 (centres unmarked),-6.68
3,C/C(=C\c1ccc(Br)cc1)C(=O)c1c(C)cc(C)[nH]c1=O,8
4,Cc1ccccc1CNC(=O)CN(c1cccc([N+](=O)[O-])c1)S(C)(=O)=O,6.08
5,COc1ccc(-c2cc3c(=O)n(CC(=O)NCCCN4CCC(N5CCCCC5)CC4)ncn3n2)cc1,21.5
6,CSCCC(NS(=O)(=O)c1ccccc1)C(=O)OC(C)C(=O)Nc1ccc(Cl)cn1 (centres unmarked),-58.8
7,CCOc1ccccc1NC(=O)Cn1c(-c2ccc(Cl)cc2)noc1=O,-2.01
8,c1ccc(-c2nc(NC3CCCC3)c3ccccc3n2)cc1,20.5
9,CCC(CC)C(=O)Nc1ccncc1,23.9
10,FC(F)(F)c1cccc(N2CCN(Cc3cccnc3)CC2)c1,-8.03
11,CCc1nn(CCCC(=O)NCc2ccco2)c(=O)c2cc3occc3n12,-14
12,Nc1nnn(CC(=O)N/N=C/c2cccc(Cl)c2)n1,4.76
13,CC1=CCC2C(=O)N(c3ccc(C)cc3)C(=O)C2C1 (centres unmarked),-4.42
14,COc1ccc(-n2c(=O)c(NC(=O)c3ccccc3)c3n(c2=S)CCCCC3)cc1,-3.03
15,COc1ccc(-n2nc(C(=O)NCC(=O)NC3CCCC(C)C3C)c3ccccc3c2=O)cc1 (centres unmarked),8.55
16,COc1ccc(-c2cc(C(F)(F)F)nc(N3CCOCC3)n2)cc1,18.9
17,O=C(CSc1nnc(-c2ccc(Br)cc2)o1)N1CCN(C(=O)c2ccco2)CC1,-54.6
18,Cc1oc(-c2ccccc2)nc1CS(=O)CC(=O)O (centres unmarked),10.2
19,CCOC(=O)/C(C#N)=C/c1cccc([N+](=O)[O-])c1,25

row,Structure (SMILES),"hERG current change (%, negative = inhibition) at 10uM [%]"
1,O=C(CCN1C(=O)c2ccccc2C1=O)C1=NN[C@@H]2C(=O)N(c3ccc(F)cc3)C(=O)[C@H]12,-5.4
2,O=C(Cc1ccc(-n2c(=O)c3ccccc3n(Cc3ccc(F)cc3)c2=O)cc1)NCC1CCCO1 (centres unmarked),-19.6
3,COCCCNC(=O)Cc1c(C)c2c(cc(C)c3c(C(C)(C)C)coc32)oc1=O,-32.3
4,O=C(CN1CCN(Cc2ccccc2Cl)CC1)N/N=C/C=C/c1ccco1,-68.5
5,CCn1c(SCC(=O)N2CCN(c3ccccc3)CC2)nc2c(c1=O)SC(C)C2 (centres unmarked),-48.2
6,COc1ccc(F)c(CN2CCC(n3nccc3NC(=O)C3CCOC3)CC2)c1 (centres unmarked),5.47
7,Clc1cc(Br)ccc1OCCCNCc1ccccc1.O=C(O)C(=O)O,-30.1
8,CSc1cccc(NC(=O)COC(=O)C2CCN(S(=O)(=O)c3ccccc3)CC2)c1,4.09
9,COc1ccc(C(CC(=O)N2CCOCC2)c2c(OC)cc(OC)c3ccc(=O)oc23)cc1 (centres unmarked),-3.96
10,CN(CC(=O)N1CCCCCC1)S(=O)(=O)c1ccc(Br)s1,-9.92
11,COc1ccc(NC(=O)C23CC4CC(C2)CC(n2cnc(Br)n2)(C4)C3)c(C)c1,-9.06
12,Cc1cccc(NS(=O)(=O)c2cccc(C(=O)NCc3ccccc3CN3CCOCC3)c2)c1,-26
13,O=C(Nc1sc2c(c1C(=O)O)CCCCC2)c1cccnc1,16.7
14,COc1ccc(C(=O)NC(=S)Nc2ccccc2F)cc1,9.53
15,CCN(CC(=O)NCc1ccc(Cl)cc1)C(=O)CSc1ccccc1F,-19.3
16,Cc1c(C)n2c(SCC(=O)N3CC(C)OC(C)C3)nnc2[nH]c1=O (centres unmarked),9.45
17,CN(/N=C/Cc1nnnn1-c1ccc(Cl)cc1)c1ccccc1,-7.54
18,O=C(CSc1nnc(C2COc3ccccc3O2)o1)N1CCN(c2ccccc2)CC1 (centres unmarked),8.03
